According to PubChem BioAssay:

molecular target: Tumor necrosis factor receptor superfamily member 10B (Homo sapiens) (UniProt O14763); assay: viability loss of caspase-8 NB7 cells with TRAIL – with/without TRAIL, luminescence panel, confirmation (AID 651596); details: NB7 neuroblastoma + caspase-8, TRAIL sensitization, NB7 Caspase-8, with TRAIL, mean of runs, at 10 µM, stronger effect = higher value
Sequence (O14763 whole entry, looked up): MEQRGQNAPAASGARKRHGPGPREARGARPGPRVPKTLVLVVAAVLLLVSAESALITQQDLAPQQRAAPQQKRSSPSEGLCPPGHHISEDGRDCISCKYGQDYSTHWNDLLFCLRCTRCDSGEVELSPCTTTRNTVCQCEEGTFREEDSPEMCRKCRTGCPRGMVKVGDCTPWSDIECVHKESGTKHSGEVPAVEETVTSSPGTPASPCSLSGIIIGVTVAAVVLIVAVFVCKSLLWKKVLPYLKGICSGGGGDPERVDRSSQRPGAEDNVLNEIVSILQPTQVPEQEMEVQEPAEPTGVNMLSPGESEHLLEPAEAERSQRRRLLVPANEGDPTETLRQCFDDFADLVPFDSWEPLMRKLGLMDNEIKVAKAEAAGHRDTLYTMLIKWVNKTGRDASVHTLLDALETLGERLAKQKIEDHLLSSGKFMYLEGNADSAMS

Structure (SMILES) | activity
CCC(=O)Nc1cc2nn(-c3ccc(OC)cc3)nc2cc1C | 62.5%
COC(=O)CSc1ncnc2c1sc1nc3c(cc12)COC(C)(C)C3 | 82.5%
c1ccc2nc3c(nc2c1)[nH]c1ccccc13 | 45.7%
COc1ccc(C)c2sc(N(CCCN(C)C)C(=O)c3ccc(S(=O)(=O)N4CCc5ccccc5C4)cc3)nc12 | 95.1%
CSc1ccc(C2NC(=O)c3ccccc3N2)cc1 (stereo not drawn) | 31.3%
COc1cc2c3nnc(-c4ccc(F)cc4)c-3cn(Cc3cccc(C)c3)c2cc1OC | 48.9%
O=C(CCl)N(c1ccccc1)C1CCCCC1 | 99.4%
COc1cccc(Cn2c(NCc3cccnc3)nc3c2c(=O)n(C)c(=O)n3C)c1 | 79.5%
CCOc1cc(/C=C\[N+](=O)[O-])ccc1OCC(=O)Nc1ccccc1C | 88.8%
CCN1CCN(c2ccc(S(=O)(=O)N3CCCCC3)cc2NC(=O)/C=C/c2ccc(OC(F)F)cc2)CC1 | 3.5%
NC(=O)c1ccsc1NC(=O)c1ccc(N2CCCC2=O)cc1 | 87.3%
COc1ccc(C2C(O)C(c3c[nH]c4ccccc34)=NN2C(=O)CCl)cc1 (stereo not drawn) | 99.2%
COc1ccc(C=C2OC(=O)C(C(C)=O)=C2O)cc1 | 90.4%
COc1ccc(C2NN=C(c3ccc(C)cc3)S2)cc1OC (stereo not drawn) | 60%
O=C(Nc1cccnc1Cl)c1ccc2c(Cl)c3c(nc2c1)CCC3 | 78.5%
Nc1ccc(-c2ncc(-c3ccccc3)o2)cc1 | 28.2%
O=C(OCn1ncc(Cl)c(Cl)c1=O)c1cccc(C(F)(F)F)c1 | 99.2%
O=C(CSc1nnc(-c2ccccc2Cl)o1)Nc1ccccn1 | 68.8%
COc1ccccc1NC(CC(=O)c1ccccc1)C(=O)OCC(=O)c1ccc(F)cc1 (stereo not drawn) | 69.5%
CCc1cc2c(COC(=O)c3cc(S(=O)(=O)N4CCOCC4)ccc3F)cc(=O)oc2cc1O | 77.3%

Structure (SMILES) | activity
C(=N\Nc1nncc2ccccc12)/c1ccccc1 | 88.2%
COC(=O)c1ccccc1NC(=O)c1cc(-c2ccc(O)cc2)on1 | 15.1%
COC(=O)c1ccc2nc(NC(=O)C(C)(C)C)sc2c1 | 93.2%
O=C(NCc1cc(C(F)(F)F)ccc1Cl)c1cccc2c1C(=O)c1ccc(N3CCC(N4CCCCC4)CC3)cc1S2(=O)=O | 93%
CCOC(=O)c1cnc(-n2nc(C)cc2C)nc1N(C)C | 55.4%
C(=Cc1nc2ccccc2o1)c1ccc2c(c1)OCO2 | 86.1%
Cc1cnc(NC(=O)COc2ccccc2Cl)s1 | 83%
CCOc1ccc(-c2nc(-c3cccnc3)no2)cc1 | 53.3%
COc1ccccc1/C=C/C(=O)Nc1ccc2c(c1)OCCO2 | 66.6%
Cn1c(-c2ccc(Br)o2)nc2ccccc21 | 57.9%
CCc1ccc(C(=O)Cn2ncc(Cl)c(Cl)c2=O)cc1 | 99.2%
Cc1nc2cc(Nc3nnc(-c4ccccc4)c4ccccc34)ccc2n1C | 87.9%
Cc1ccccc1CS(=O)(=O)c1ncc(Cl)c(C(=O)Nc2ccc(F)cc2)n1 | 22.5%
CCOc1cccc2cc(-c3nnc(NCc4ccco4)s3)c(=O)oc12 | -11.9%
C=C1C(=O)OC2C=C(CO)C3OC3C3OC3(C)CC(OC(=O)/C(=C/C)COC(C)=O)C12 (stereo not drawn) | 70.1%
CCCCCCCN(C(=O)CCl)c1cccc(C)c1 | 99%
O=c1cc(-c2c(F)c(F)c(F)c(F)c2F)oc2ccccc12 | 98.1%
O=C(CN1C(=O)c2ccccc2S1(=O)=O)c1ccccc1F | 16.9%
CCOc1ccc(CN(C)C(=O)[C@H](Cc2ccccc2)NC(=O)OCc2ccccc2)cc1OC | -12.3%

tested on: not listed separately; assay: as above; details: NB7 neuroblastoma + caspase-8, without TRAIL, NB7 Caspase-8, without TRAIL, mean of runs, at 10 µM

Structure (SMILES) | activity
CCC(=O)Nc1cc2nn(-c3ccc(OC)cc3)nc2cc1C | 61.8%
COC(=O)CSc1ncnc2c1sc1nc3c(cc12)COC(C)(C)C3 | 86.8%
c1ccc2nc3c(nc2c1)[nH]c1ccccc13 | 44.5%
COc1ccc(C)c2sc(N(CCCN(C)C)C(=O)c3ccc(S(=O)(=O)N4CCc5ccccc5C4)cc3)nc12 | 99.4%
CSc1ccc(C2NC(=O)c3ccccc3N2)cc1 (stereo not drawn) | 45.8%
COc1cc2c3nnc(-c4ccc(F)cc4)c-3cn(Cc3cccc(C)c3)c2cc1OC | 67%
O=C(CCl)N(c1ccccc1)C1CCCCC1 | 99.8%
COc1cccc(Cn2c(NCc3cccnc3)nc3c2c(=O)n(C)c(=O)n3C)c1 | 84.7%
CCOc1cc(/C=C\[N+](=O)[O-])ccc1OCC(=O)Nc1ccccc1C | 91.9%
CCN1CCN(c2ccc(S(=O)(=O)N3CCCCC3)cc2NC(=O)/C=C/c2ccc(OC(F)F)cc2)CC1 | 5.28%
NC(=O)c1ccsc1NC(=O)c1ccc(N2CCCC2=O)cc1 | 85.7%
COc1ccc(C2C(O)C(c3c[nH]c4ccccc34)=NN2C(=O)CCl)cc1 (stereo not drawn) | 99.2%
COc1ccc(C=C2OC(=O)C(C(C)=O)=C2O)cc1 | 89%
COc1ccc(C2NN=C(c3ccc(C)cc3)S2)cc1OC (stereo not drawn) | 55%
O=C(Nc1cccnc1Cl)c1ccc2c(Cl)c3c(nc2c1)CCC3 | 78.4%
Nc1ccc(-c2ncc(-c3ccccc3)o2)cc1 | 29.8%
O=C(OCn1ncc(Cl)c(Cl)c1=O)c1cccc(C(F)(F)F)c1 | 99.3%
O=C(CSc1nnc(-c2ccccc2Cl)o1)Nc1ccccn1 | 74%
COc1ccccc1NC(CC(=O)c1ccccc1)C(=O)OCC(=O)c1ccc(F)cc1 (stereo not drawn) | 65.9%
CCc1cc2c(COC(=O)c3cc(S(=O)(=O)N4CCOCC4)ccc3F)cc(=O)oc2cc1O | 82.5%

Structure (SMILES) | activity
C(=N\Nc1nncc2ccccc12)/c1ccccc1 | 87.7%
COC(=O)c1ccccc1NC(=O)c1cc(-c2ccc(O)cc2)on1 | 27.9%
COC(=O)c1ccc2nc(NC(=O)C(C)(C)C)sc2c1 | 91.2%
O=C(NCc1cc(C(F)(F)F)ccc1Cl)c1cccc2c1C(=O)c1ccc(N3CCC(N4CCCCC4)CC3)cc1S2(=O)=O | 93.6%
CCOC(=O)c1cnc(-n2nc(C)cc2C)nc1N(C)C | 52.1%
C(=Cc1nc2ccccc2o1)c1ccc2c(c1)OCO2 | 84%
Cc1cnc(NC(=O)COc2ccccc2Cl)s1 | 82.7%
CCOc1ccc(-c2nc(-c3cccnc3)no2)cc1 | 51.5%
COc1ccccc1/C=C/C(=O)Nc1ccc2c(c1)OCCO2 | 73.5%
Cn1c(-c2ccc(Br)o2)nc2ccccc21 | 61.8%
CCc1ccc(C(=O)Cn2ncc(Cl)c(Cl)c2=O)cc1 | 99.4%
Cc1nc2cc(Nc3nnc(-c4ccccc4)c4ccccc34)ccc2n1C | 83.9%
Cc1ccccc1CS(=O)(=O)c1ncc(Cl)c(C(=O)Nc2ccc(F)cc2)n1 | 24.9%
CCOc1cccc2cc(-c3nnc(NCc4ccco4)s3)c(=O)oc12 | -7.67%
C=C1C(=O)OC2C=C(CO)C3OC3C3OC3(C)CC(OC(=O)/C(=C/C)COC(C)=O)C12 (stereo not drawn) | 81%
CCCCCCCN(C(=O)CCl)c1cccc(C)c1 | 99%
O=c1cc(-c2c(F)c(F)c(F)c(F)c2F)oc2ccccc12 | 92.1%
O=C(CN1C(=O)c2ccccc2S1(=O)=O)c1ccccc1F | 27.8%
CCOc1ccc(CN(C)C(=O)[C@H](Cc2ccccc2)NC(=O)OCc2ccccc2)cc1OC | 1.82%
